About 83,000 compounds went through this panel and 20% of them were active in at least one assay; those are over-represented in the sample as a whole.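 Cell lines were cultured in 96-well plates, exposed to a single compound concentration, and assessed for percent growth 48 hours later.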 A number with no mark means an inactive call. The source made the active and inactive calls. Rule for the calls: active = growth percent below 10; inactive = the rest.
What was measured:
Assay in all cases: NCI-60 one-dose screen, 48 h (100 = growth as untreated, 0 = no growth, -100 = all killed)
Conditions in all cases: 10 µM unless noted
SR leukemia = tested on: SR leukemia
RPMI-8226 leukemia = tested on: RPMI-8226 leukemia
OVCAR-8 ovarian = tested on: OVCAR-8 ovarian
OVCAR-5 ovarian = tested on: OVCAR-5 ovarian
OVCAR-4 ovarian = tested on: OVCAR-4 ovarian
SK-OV-3 ovarian = tested on: SK-OV-3 ovarian
IGROV1 ovarian = tested on: IGROV1 ovarian
HS 578T breast = tested on: HS 578T breast
NCI/ADR-RES ovarian = tested on: NCI/ADR-RES ovarian
T-47D breast = tested on: T-47D breast
BT-549 breast = tested on: BT-549 breast
MDA-MB-435 melanoma = tested on: MDA-MB-435 melanoma
SW-620 colon = tested on: SW-620 colon
MCF7 breast = tested on: MCF7 breast
HCT-116 colon = tested on: HCT-116 colon
HCC-2998 colon = tested on: HCC-2998 colon
KM12 colon = tested on: KM12 colon

Structure (SMILES)	growth (SR leukemia)	growth (RPMI-8226 leukemia)	growth (OVCAR-8 ovarian) [%]	growth (OVCAR-5 ovarian)	growth (OVCAR-4 ovarian)	growth (SK-OV-3 ovarian)	growth (IGROV1 ovarian)	growth (HS 578T breast)	growth (NCI/ADR-RES ovarian)	growth (T-47D breast)	growth (BT-549 breast)	growth (MDA-MB-435 melanoma)	growth (SW-620 colon)	growth (MCF7 breast)	growth (HCT-116 colon)	growth (HCC-2998 colon)	growth (KM12 colon)
CCCCCCNC(=O)Oc1ccc(/C(=C(/C)c2ccccc2)c2ccc(OCCN(C)C)cc2)cc1	-27.8% (active)	50.5%	73.6	73%	73.6%	93.2%	66.3%	64.5%	71.2%	33.1%	75.3%	53%	27.3%	18%	22.6%	69.3%	66.2%
C/C(=N\NC(=O)CSc1nc2sc3c(c2c(=O)n1-c1ccccc1)CCC(C)C3)c1ccc(Cl)cc1 (stereo unspecified)	6.22% (active)	24.9%	18.8	50%	29.3%	57.4%	19.2%	61.9%	12.4%	46.4%	36.8%	30.1%	31.6%	14%	26.6%	45.4%	25.1%
COc1ccc(-c2nc3cc(Cl)c(Cl)cc3n2CC(=O)N=Nc2c(O)[nH]c3ccc(Br)cc23)cc1	36.4%	31.8%	12	-5.99% (active)	-43.9% (active)	13.5%	-37.9% (active)	-8.55% (active)	-1.87% (active)	-52.7% (active)	3.05% (active)	-59.1% (active)	-54.6% (active)	-11.6% (active)	-31.5% (active)	-25.9% (active)	5.77% (active)
CS(=O)c1nccc(-c2c(-c3ccc(F)c(OCc4ccc(F)cc4)c3)nc3sccn23)n1 (stereo unspecified)	-22.2% (active)	20.2%	89.1	100%	101%	115%	17.7%	98.4%	107%	-37.3% (active)	102%	100%	73%	-50.1% (active)	19.7%	10.2%	54.5%
CC1CCc2c(sc3nc(SCC(=O)N/N=C/c4cccc(O)c4O)n(-c4ccccc4)c(=O)c23)C1 (stereo unspecified)	81%	89.1%	90.6	93.6%	84.7%	107%	92.9%	95.8%	89.1%	74.5%	127%	88.4%	85.4%	88.3%	85.8%	104%	88.9%
CCOC(=O)c1c(Nc2ccccc2)nn2c(-c3ccc(OC)c(OC)c3)ccnc12	23.6%	30.4%	50.5	84.7%	72.4%	72%	102%	49.4%	48.9%	41.3%	112%	69.6%	40.9%	55%	42.7%	52.2%	44.9%
Cc1cc(=O)n2nc(-c3cn(C)c4ccc(Cl)cc34)sc2n1	93%	94.5%	96.8	93.8%	93.7%	84.3%	83.7%	83.9%	93.2%	50.8%	108%	99%	97.6%	14.5%	86.3%	102%	94.1%
Cc1ccc(NC(=O)N[C@@H](Cc2cc(F)cc(F)c2)C(=O)NC2C(=O)N3CCC[C@H]3C(=O)N3CCCC[C@H]3C(=O)N[C@@H](C)C(=O)N3C[C@H](C)C[C@H]3C(=O)O[C@H]2C)c(F)c1 (stereo partly specified)	30.6%	11.6%	21.6	36.3%	23.9%	23.9%	47.5%	28.9%	20.1%	31.5%	28.7%	21.2%	36.5%	15.5%	9.88% (active)	23.9%	38.7%
O=C1Nc2ccc(Br)cc2/C1=N\c1nnc(-c2ccc(Cl)cc2)o1	10.9%	62.5%	82.6	98.7%	86.4%	73.3%	55.3%	83.1%	36.9%	76.7%	63.1%	-20.7% (active)	16.5%	34.9%	49.2%	96.2%	70%
CS(=O)(=O)c1ccc2c(c1)c1c(n2Cc2ccc(Cl)cc2)CCCC1	41.2%	55.8%	72.7	88.1%	75.1%	97.5%	64%	85.4%	48.4%	51.9%	89%	31.1%	74.1%	72.6%	61.9%	85.5%	66.6%
CCOC(=O)/C(F)=C/C1CC1C1CCCCC1 (stereo unspecified)	111%	105%	109	102%	107%	126%	110%	105%	101%	102%	124%	102%	101%	92.2%	97.2%	107%	104%
O=C1/C(=C/c2ccc([N+](=O)[O-])cc2)SC(=Nc2ccccc2)N1Nc1ccccc1	0.29% (active)	42.7%	50	75.8%	52.9%	102%	61.9%	79.1%	45.8%	56.2%	95.6%	71.1%	43.2%	44.1%	26.9%	85.3%	77.5%
O=c1[nH]c2cc(Cl)ccc2n1C1CCN(c2ccc3nnc(Cl)n3n2)CC1	81.8%	90.9%	93.4	95.5%	88.7%	77.5%	96.6%	87.7%	99.9%	86.6%	94.2%	98.4%	93.4%	81.1%	106%	100%	96.5%
CC(C)Sc1nc(NC2CC2)c(C#N)c(-c2ccccc2)n1	96.5%	91%	84.9	84.4%	-8.11% (active)	78.6%	19.8%	68.7%	74.5%	83.5%	105%	88.1%	82.6%	73.7%	53.2%	89.9%	97.5%
Cc1ccccc1NC1CC(=O)N(c2ccc(Cl)cc2Cl)C1=O (stereo unspecified)	102%	102%	103	107%	97.5%	108%	101%	99.6%	99.9%	105%	123%	101%	96.2%	94%	108%	109%	105%
CC(=O)Oc1ccc(CCN2C(=O)CSC2=S)cc1	68.9%	37.6%	103	97.9%	93.8%	113%	103%	100%	96.4%	41.2%	95.9%	69.2%	47.1%	33.3%	75.6%	108%	22.3%
O=C1Nc2ccc(Cl)cc2/C1=C/c1ccc(OCc2ccc(F)cc2)cc1	101%	69.8%	98.5	94%	97.5%	101%	100%	101%	80.5%	102%	107%	93%	102%	84.6%	88.5%	102%	98.8%
C#C[C@]1(O)CC[C@H]2[C@@H]3CC=C4c5sc(Nc6cc(Cl)ccn6)nc5CC[C@]4(C)[C@H]3CC[C@@]21C	4.56% (active)	-22.9% (active)	48.7	47.5%	68.1%	-1.88% (active)	40.1%	-3.53% (active)	34.7%	36.6%	20%	-61.6% (active)	-1.44% (active)	-64% (active)	14.4%	39.8%	-0.602% (active)

From PubChem BioAssay (NCI)
